This is a sample that favours compounds with a hit; in the whole collection about 1.7% have one here.
GLP1R cytotox – cytotoxicity counter-screen for GLP-1 receptor inverse agonists; HEK293 cAMP-luciferase reporter cells, luminescence, 24 h; Potency, µM (series often up to 38.3 µM), actives largely listed as inhibitors; actives 0.13% (n = 410,000);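 also: loss of luciferase light is scored as toxicity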
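MLSMR compounds, 24 hr on cells at 37 deg C/5% CO2; luminescence after luciferase reagent (12 min RT). Inhibition counted as the undesired cytotoxic outcome.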
GLP1R inv ag – acts as inverse agonist at human GLP-1 receptor | Potency, µM (highest dose often 38.3 µM), usual class: inhibitors | P43220 | actives 1.6% (n = 410,000) | HEK293 GLP-1R CRE-luciferase, luminescence, 24 h; GLP-1R form is constitutively active; also: nearly all actives have a fitted effect of over 55% in size
Target sequence (P43220 whole entry, looked up): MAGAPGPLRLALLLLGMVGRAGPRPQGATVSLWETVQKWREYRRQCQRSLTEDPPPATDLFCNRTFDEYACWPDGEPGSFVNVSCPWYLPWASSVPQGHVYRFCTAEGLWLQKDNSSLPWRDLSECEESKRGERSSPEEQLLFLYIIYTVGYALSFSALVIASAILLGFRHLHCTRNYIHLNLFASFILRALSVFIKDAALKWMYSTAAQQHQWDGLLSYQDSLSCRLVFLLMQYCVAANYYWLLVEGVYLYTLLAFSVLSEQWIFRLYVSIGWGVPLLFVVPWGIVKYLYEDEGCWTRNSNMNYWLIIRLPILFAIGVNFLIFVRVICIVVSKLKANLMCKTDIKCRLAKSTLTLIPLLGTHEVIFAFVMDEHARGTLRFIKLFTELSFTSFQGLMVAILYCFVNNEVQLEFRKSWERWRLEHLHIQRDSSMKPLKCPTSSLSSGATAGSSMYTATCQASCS
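GLP-1R inverse agonism mode: basal reporter luminescence in engineered HEK293 cells measured after one day of compound exposure at 37 deg C, with a 12 min room-temperature detection step.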
GLP1R ag – agonists of human GLP-1 receptor. P43220. HEK293 GLP-1R CRE-luciferase, luminescence, 4-6 h; cells express a hypersensitive GLP-1R form. Potency, µM (top dose mostly 45.6 µM), usual class: activators. actives 0.007% (n = 380,000)
PTHR1 agonist – activates the human parathyroid hormone receptor PTHR1 | AID 743266 | actives 0.075% (n = 410,000) | HEK293 GP2 PTHR1 cells, GloSensor cAMP luminescence, 1 h | Potency, µM (top dose mostly 115 µM), hits mostly activators | Q03431; also: nearly all actives have a fitted effect of over 55% in size
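HEK-293-derived GP2 cells expressing PTHR1 and a GloSensor cAMP reporter, 3,000/well, plated overnight, given luciferin plus IBMX (each 0.5 mM as added) for 1 h at 37 °C, then compound for 1 h at 37 °C. Luminescence was read after 15 min at room temperature.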
A number is an active result; n = inactive; u = inconclusive; x = not tested or not shown. Calls follow the shape of the dose curve; as a rule, active = well fitted curve in the direction sought with a large enough effect; inconclusive = small, poorly fitted or top-dose-only effect, or another doubt; inactive = no such curve, though single readings can be large; an effect the other way counts as inactive or inconclusive.

SMILES	GLP1R cytotox	GLP1R inv ag	GLP1R ag	PTHR1 agonist
Cc1cc(C)c(S(=O)(=O)N2CCN(C(=O)c3ccc(-n4nc(C)c(Cl)c4C)cc3)CC2)c(C)c1	n	7.1µM	n	n
Cc1ccc(CN2CCC(Oc3cccc(C(=O)N(C)CCN(C)C)c3)CC2)cc1C	u	3.98µM	n	n
CCOC(=O)C(Oc1ccc2c(-c3ccccc3)cc(=O)oc2c1)c1ccccc1 (centres undefined)	n	11µM	n	n
COCCCNc1ccn2nc(-c3cccc(Cl)c3)cc2n1	n	u	n	n
CCCC[C@H](O)c1ccccc1	x	x	n	x
O=C(CNc1cccc(C(F)(F)F)c1)Nc1cccc(S(=O)(=O)N2CCCC2)c1	n	2.5µM	n	n
CN(C)C(=O)CSc1cccc2cccnc12	2.5µM	2.8µM	n	n
CC(=O)c1ccc(N2C(=O)N(Cc3cccc(C(F)(F)F)c3)c3ccccc3S2(=O)=O)cc1	n	10µM	n	n
O=C(Cn1ccc2cc(S(=O)(=O)N3CCCCCC3)ccc21)NCc1cccc(Cl)c1	n	u	x	n
O=C(CN1C(=O)COc2ccccc21)NCCc1ccc(Cl)cc1	n	n	x	n
COc1ccc(N2CCN(Cc3nc(Cc4cccc(F)c4)no3)C(C)C2)cc1 (centres undefined)	n	5.6µM	n	n
O=C(CN1CCN(S(=O)(=O)c2ccccc2)CC1)Nc1cccc(C(F)(F)F)c1	n	4.5µM	n	n
CCn1c2ccccc2c2cc(/C=N/n3cn[nH]c3=S)ccc21	u	u	n	n
COC(=O)c1ccc(Cn2c(O)c(N=NC(N)=S)c3ccccc32)o1	u	10µM	n	u
Cc1ccc2c(CNCCc3ccco3)c(C(=O)O)n(Cc3ccc(F)cc3)c2c1	n	u	n	n
CCCNC(=O)C1(C)CCCN(Cc2ccccc2-c2ccccc2)C1 (centres undefined)	n	n	n	n
CC(NC(=O)c1ccc(-c2ccccc2)cc1)C(c1ccccc1)N1CCOCC1 (centres undefined)	n	2µM	n	n
Cc1c(C)n(Cc2ccccc2)c2ccc(C(=O)NCCN3CCOCC3)cc12	n	u	n	n
COc1cc(/C=N/NC(N)=S)cc(Br)c1OCc1ccccc1F	5.6µM	n	n	n
COc1ccc(Br)cc1Cn1nnc(C(=O)Nc2cccc(SC)c2)c1N	n	u	n	n
O=C(COc1ccc2c(c1)C(=O)CC1(CCCCC1)O2)NCc1ccccn1	n	n	n	n
CNc1sc(C(=O)c2ccc(F)cc2)c(N)c1-c1nc2ccccc2s1	11.2µM	n	n	n
Cc1ccc(/C=C/c2onc(C)c2S(=O)(=O)N2CCC(C(=O)N3CCN(C)CC3)CC2)cc1	n	6.31µM	n	n
O=C(CSc1nnc(Nc2ccccc2F)s1)Nc1cccc(S(=O)(=O)N2CCCCC2)c1	n	10µM	n	n
NC(=O)C1CCN(S(=O)(=O)c2ccc(N3CCCCS3(=O)=O)cc2)CC1	n	n	x	n
SMILES	GLP1R cytotox	GLP1R inv ag	GLP1R ag	PTHR1 agonist
CCOC(=O)c1sc(NC(=O)Nc2ccccc2Cl)cc1C	u	7.9µM	n	n
ON=C1c2cc(OCCN3CCCCC3)ccc2-c2ccc(OCCN3CCCCC3)cc21	3.55µM	12.6µM	n	n
Cc1ccc(C(C)C)cc1OCCOCCN1CCCC1	n	7.94µM	n	n
O=C(Nc1ccc(F)c(Cl)c1)C1Cc2ccccc2CN1S(=O)(=O)c1ccc(F)cc1 (centres undefined)	n	10µM	x	n
CN(C)CCCNC(=O)c1ccc(-c2nc(-c3ccc(Cl)cc3)cs2)cc1	u	6.3µM	n	n
CC(=O)c1sc2c(c1OC(=O)c1ccc(Cl)cc1)c(=O)n(-c1ccccc1)c(=S)n2-c1ccccc1	n	n	n	n
COc1ccc2cc(-c3cc(C(=O)O)c4ccccc4n3)ccc2c1	n	2.2µM	n	n
CC(C)(C)c1ccc(CSC2=Nc3ccccc3C3=NC(CC(=O)NCc4cccs4)C(=O)N23)cc1 (centres undefined)	n	10µM	x	n
O=[N+]([O-])c1ccc(N/N=C2\CC3CC=CC23)cc1 (centres undefined)	u	1.3µM	n	n
O=C(OCc1ccccc1)c1cccnc1	x	x	n	x
